The values below come from PubChem BioAssay.

SMILES strings stand for the structures. “And” between values parts separate entries of the source, which are not always exact repeats. Equal values may be shown once. The source made the active and inactive calls.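 Rule for the calls, unless noted: active = thallium flux through the channel raised or lowered by more than 3 SD from vehicle-only wells, actives on both sides; inactive = the rest.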

Assay [1] can be described thus: P. berghei load reduction in hepatocytes – cell-based, HepG2, luciferase luminescence, HepG2 viability, primary screen (AID 624349; in the data active = parasite load remaining mostly below about 12%, no sharp cut-off; inactive = mostly above about 10%;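 note: 100% = mean of DMSO negative control wells on the same plate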). The following applies: P. berghei liver stage in HepG2, luciferase luminescence, concentration not given here; parasite load remaining: stronger effect = lower value; viability: measured here: HepG2 viability without parasites.
A short description of assay [2]: signal quenchers or enhancers, Cy5 substrate/SSB – biochemical, NIH Clinical Collection, E. coli SSB, artefact control for HCV NS3 helicase inhibitor project (AID 743268; call rule not given here). Conditions: Cy5-oligo bound E. coli SSB, fluorescence interference.
For assay [3], the system named is Hepatitis C virus NS3 helicase. Kind of assay: blockers of NS3h binding to DNA – biochemical, fluorescence polarization, NIH Clinical Collection, primary screen (AID 743270; call rule not given here). The following applies: NS3 helicase binding to Cy5-dT15 DNA, stronger effect = higher value, concentration not given here.
Assay [4] has as its target Single-stranded DNA-binding protein (Escherichia coli (strain K12)) (UniProt P0AGE0). Put plainly: SSB-ssDNA binding inhibitors – biochemical, fluorescence polarization, NIH Clinical Collection, counter-screen for HCV NS3 helicase inhibitor project (AID 743271; in the data active = inhibition above about 28%). The following applies: E. coli SSB-DNA binding, stronger effect = higher value, concentration not given here. Background: In fluorescence polarisation assays a small probe gives low polarisation when free and higher when bound to something large.

Assay [5] can be described thus: compounds distorting NS3 helicase fluorescence signal – biochemical, NIH Clinical Collection, artefact control for HCV NS3 helicase inhibitor project (AID 743272; call rule not given here;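 note: HCV NS3 helicase with a Cy5 labelled single stranded DNA probe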). Conditions: fluorescence interference counterscreen, HCV NS3 helicase assay; stronger effect = lower value. For orientation: A counterscreen serves to expose hits that act by an unwanted route or on another target.

Assay [6] is described as follows: modulation of C. elegans fzo-1 (AID 1259413; call rule not given here;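 note: fzo-1 mutant C. elegans worms in liquid wells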). The following applies: C. elegans fzo-1 modulator screen, mean read-out; stronger effect = higher value.
The nature of assay [7]: viability loss with induced miR-34 in A549 – imaging, A549 dox-inducible miR-34, nuclei and caspase counts, primary screen (AID 1347080;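 active = compounds whose cell count with miR-34 switched on is under 0.7 times the count with it off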). The following applies: A549 miR-34 inducible, Hoechst nuclei count, 48 h.
Assay [8] is described as follows: galactose survival enhancers in mitochondrial complex I cybrids – cell-based, galactose medium, ATP luminescence, primary screen (AID 1645843;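 active = z-score of at least 1.8 in each of two replicates, scored against plate mean and spread of sample wells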;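 note: positive z means more ATP and so rescue of galactose-driven cybrid death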). The following applies: complex I mutant cybrid cells, 72 h, stronger effect = higher value.
A further assay has as its system F380Y. Kind of assay: BK channel mutant inhibitors and activators – cell-based, U2OS BacMam, thallium flux, beta subunits, selectivity assay, profiling panel (AID 1259406).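 Note: initial slope of Thallos dye fluorescence rise after thallium is added; log ratio against the mean of 0.3% DMSO vehicle wells on the same plate.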 Conditions: U2OS BacMam BK variants, at 30 µM.
Another assay relates to F380Y/beta1. The description is as above. Conditions: U2OS BacMam BK variants, at 30 µM.
In a further assay the test system is F380Y/beta2Delta. Described as above. Conditions: U2OS BacMam BK variants, at 30 µM.
The next assay deals with F380Y/beta4. Described as above. The following applies: U2OS BacMam BK variants, at 30 µM.
Assay [9] has as its target Calcium-activated potassium channel subunit alpha-1 (Homo sapiens) + Leucine-rich repeat-containing protein 26 (Homo sapiens) (UniProt Q12791+Q2I0M4). The assay is described as above. Conditions: U2OS BacMam BK variants, F380Y/Slo1WT/gamma1, at 30 µM.
The subject of the next assay is R275C. The assay is described as above. Conditions: U2OS BacMam BK variants, at 30 µM.
A further assay concerns R275C/beta1. The description is as above. The following applies: U2OS BacMam BK variants, at 30 µM.
The next assay deals with R275C/beta2Delta. Described as above. The following applies: U2OS BacMam BK variants, at 30 µM.
For a further assay, the system named is R275C/beta4. The assay is described as above. Conditions: U2OS BacMam BK variants, at 30 µM.
Another assay relates to R275C/Slo1WT/beta2. Described as above. Conditions: U2OS BacMam BK variants, at 30 µM.
Assay [10] concerns Neuropilin-2 / VEGF-C interaction (human). Kind of assay: small molecules blocking Neuropilin-2/VEGF-C interaction – biochemical, microplate binding format, z-score (AID 743281; call rule not given here). Conditions: microplate NRP2/VEGF-C binding assay; stronger effect = lower value.
The nature of assay [11]: MELAS cybrid and Rieske KO viability enhancers – cell-based, MELAS cybrids, Rieske KO mouse fibroblasts, CellTiter-Glo, primary screen (AID 1508586;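 active = mean z-score across replicates of 1.96 or higher in either the MELAS or the Rieske mutant cell line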;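 note: z relative to plate mean and SD of compound and empty wells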). Conditions: low glucose. A general note: ATP-based viability assays read luminescence as a measure of living cells.
[12] abbreviates: stronger effect = lower value, cell number ratio, induced over uninduced.
[13] abbreviates: measured here: relative caspase fold change +Dox/-Dox.
Where [14] appears, read: measured here: total cells with miR-34 induction, stronger effect = lower value.
The mark [15] stands for this setting: measured here: total cells without miR-34 induction.
Where [16] appears, read: MELAS cybrid survival, CellTiter-Glo 48 h, stronger effect = higher value.
[17] abbreviates: Rieske KO mouse fibroblast survival, CellTiter-Glo 72 h.

For orientation: viability means a read-out of living cells in per cent, often relative to untreated cells. Broadly, the inhibition is the relative decrease from the control value, in per cent.

Calcium-activated potassium channel subunit alpha-1 (Homo sapiens) + Leucine-rich repeat-containing protein 26 (Homo sapiens), sequence (Q2I0M4 whole entry, looked up, one chain of several): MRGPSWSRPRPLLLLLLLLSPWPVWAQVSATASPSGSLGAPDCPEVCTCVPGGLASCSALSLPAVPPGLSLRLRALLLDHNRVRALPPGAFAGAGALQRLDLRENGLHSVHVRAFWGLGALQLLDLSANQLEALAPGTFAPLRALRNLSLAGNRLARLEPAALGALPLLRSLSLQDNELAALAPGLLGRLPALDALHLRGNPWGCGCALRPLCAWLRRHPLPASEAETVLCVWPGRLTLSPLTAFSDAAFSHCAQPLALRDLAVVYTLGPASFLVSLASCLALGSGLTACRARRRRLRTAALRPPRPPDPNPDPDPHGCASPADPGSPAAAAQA

Consider `CC1c2cccc(O)c2C(O)=C2C(=O)C3(O)C(O)=C(C(N)=O)C(=O)C(N(C)C)C3C(O)C21` (stereo not given), for which the parasite load remaining in assay [1] is 45.4% (inactive). In [1], the viability came to 132%. Further, the fluorescence ratio in assay [2] is 1.05 (inactive); in [5], 1 (inactive). In addition, the inhibition in assay [3] was -13.2% (inactive); in assay [4], -2.76% (inactive). For the same molecule, in assay [6], the mean signal was 241 (inactive). The fold change in assay [7] (setting [12]) is 1.04 (inactive); in assay [7] (setting [13]) it was 1.1. Besides, the values for the cell count in [7] (setting [14]) and in assay [7] (setting [15]) were 2090 and 2010, respectively. Besides, the z-score in [8] was -1.48 (inactive). For the same molecule, the log fold change Tl+ flux with F380Y is 0.0135 (inactive); in the assay on F380Y/beta1, -0.12 (active); in the assay with F380Y/beta2Delta, -0.0466 (inactive); in the assay with F380Y/beta4, -0.028 (inactive); in assay [9], -0.0167 (inactive); in the assay with R275C, -0.0534 (inactive). Moreover, the log fold change Tl+ flux was -0.0443 (inactive) in the assay on R275C/beta1, -0.0148 (inactive) in the assay on R275C/beta2Delta, -0.108 (inactive) in the assay with R275C/beta4 and -0.0846 (inactive) with R275C/Slo1WT/beta2.
`Cc1nnc(SCC2=C(C(=O)O)N3C(=O)C(NC(=O)Cn4cnnn4)C3SC2)s1` (stereo not given): in assay [1], the parasite load remaining was 65.6% (inactive). Moreover, in assay [1], the viability was 110%. Besides, the mean signal in assay [6] was 235 (inactive). In addition, the fold change is 0.923 (inactive) in assay [7] (setting [12]) and 1.36 in assay [7] (setting [13]). The cell count in [7] (setting [14]) was 10000; in assay [7] (setting [15]), 10800. The z-score in [8] is -0.49 (inactive). The log fold change Tl+ flux with F380Y was -0.00444 (inactive); in the assay with F380Y/beta1, -0.0723 (inactive); in the assay with F380Y/beta2Delta it was 0.025 (inactive); in the assay on F380Y/beta4, 0.028 (inactive); in [9], 0.00509 (inactive); in the assay with R275C it was 0.00777 (inactive). Moreover, the log fold change Tl+ flux is 0.00195 (inactive) in the assay on R275C/beta1, 0.0237 (inactive) with R275C/beta2Delta, -0.0318 (inactive) in the assay on R275C/beta4 and 0.0155 (inactive) in the assay on R275C/Slo1WT/beta2.
Take `C[C@H]1[C@@H](OC(=O)CCC(=O)O)O[C@@H]2OC3(C)CC[C@H]4[C@H](C)CC[C@@H]1[C@@]24OO3`: in assay [1], the parasite load remaining is 54.9% (inactive) and 19.6% (inactive). Moreover, in [1], the viability was 74.2% and 68%. For the same molecule, the results for the fluorescence ratio in assay [2] and in [5] were 1.05 (inactive) and 0.99 (inactive), respectively. Moreover, the inhibition in [3] was 4.36% (inactive); in [4], -3.18% (inactive). Moreover, the z-score in assay [10] was -0.982 (inactive); in [11] (setting [16]) it was -1.42 (inactive); in [11] (setting [17]) it was 0.615; in assay [8], -2.11 (inactive). Besides, in [6], the mean signal is 258 (inactive). The fold change in assay [7] (setting [12]) is 1.04 (inactive); in assay [7] (setting [13]), 0.836. Also, the cell count is 6160 in assay [7] (setting [14]) and 5910 in assay [7] (setting [15]). Further, the log fold change Tl+ flux is 0.0198 (inactive) with F380Y; 0.0472 (inactive) in the assay on F380Y/beta1; 0.00204 (inactive) with F380Y/beta2Delta; 0.00589 (inactive) in the assay with F380Y/beta4; -0.0126 (inactive) in assay [9]; 0.0183 (inactive) with R275C. For the same molecule, the log fold change Tl+ flux in the assay with R275C/beta1 is 0.0209 (inactive); in the assay with R275C/beta2Delta, 0.00454 (inactive); with R275C/beta4, -0.0146 (inactive); in the assay with R275C/Slo1WT/beta2, 0.000694 (inactive).
For `COc1ccnc(CS(=O)c2nc3cc(OC(F)F)ccc3[nH]2)c1OC` (stereo not given), the parasite load remaining in assay [1] is 94.6% (inactive). Besides, the viability in assay [1] is 75.5%. Also, the fluorescence ratio in assay [2] is 1.07 (inactive); in assay [5], 1.05 (inactive). Also, the inhibition in assay [3] was -2.77% (inactive); in assay [4], 1.44% (inactive). Besides, the z-score in assay [10] is 0.437 (inactive); in assay [11] (setting [16]), 1.33 (inactive); in [11] (setting [17]) it was 0.907; in assay [8], 0.63 (inactive). The mean signal in assay [6] was 243 (inactive). Moreover, the fold change was 0.937 (inactive) in [7] (setting [12]) and 1.32 in assay [7] (setting [13]). In addition, the values for the cell count in assay [7] (setting [14]) and in assay [7] (setting [15]) were 9070 and 9680, respectively. Moreover, the log fold change Tl+ flux was -0.000729 (inactive) with F380Y; -0.0068 (inactive) with F380Y/beta1; 0.0285 (inactive) in the assay on F380Y/beta2Delta; -0.0379 (inactive) in the assay on F380Y/beta4; 0.0336 (inactive) in assay [9]; -0.0182 (inactive) with R275C. Further, the log fold change Tl+ flux in the assay with R275C/beta1 is 0.0487 (inactive); in the assay with R275C/beta2Delta, 0.0404 (inactive); in the assay with R275C/beta4, -0.00392 (inactive); in the assay with R275C/Slo1WT/beta2, -0.00592 (inactive).
